Laboratory results published in PubChem BioAssay AID504850 (National Center for Advancing Translational Sciences (NCATS), 2011).
The campaign covered roughly 2,300 compounds. About 1,200 (52%) were called active. Inconclusive results (about 34%) are left out. Calls follow the shape of the dose curve; as a rule, active = well fitted inhibition curve with a large enough effect; inconclusive = small, poorly fitted or top-dose-only effect, or effect the other way; inactive = no such curve, though single readings can be large or run the other way. So high a share suggests a set chosen from earlier hits. This is one part of the list.

assay: Confirmation screen for delayed death inhibitors of the malarial parasite plastid, 48 hour incubation; also: nearly all actives have a fitted effect of over 65% in size; conditions: P. falciparum-infected erythrocytes, luciferase growth; series mostly up to 28.7 µM
Procedure, shortened: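 Erythrocytes infected with luciferase-expressing P. falciparum (2% hematocrit, 0.1% parasitemia) incubated with compounds 48 hours at 37 C, 5% CO2, in RPMI/Albumax. Growth inhibition scored as reduced luminescence after detection reagent.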
Potency is read from the fitted curve at half-maximal effect.

Structure (SMILES) | Potency
CCCOc1ccccc1/C=C1\SC(N2CCCCC2)=NC1=O | 11.2 µM (active)
CCCCN(CCCC)CC(O)c1cc(Cl)cc2c1-c1ccc(Cl)cc1/C2=C/c1ccc(Cl)cc1 (stereo not given) | 0.0562 µM (active)
Cc1cc2nsnc2c(S(=O)(=O)N2CCN(C)CC2)c1C | inactive
COCCNC(=O)/C(C#N)=C/C=C/c1ccccc1[N+](=O)[O-] | 11.2 µM (active)
O=C(/C(=C/c1ccc(Cl)cc1)c1nc2ccccc2[nH]1)c1ccccc1 | 1.41 µM (active)
CCN1CCN(Cc2c(O)ccc3c2O/C(=C\C=C\c2ccccc2)C3=O)CC1 | 3.98 µM (active)
Cn1c(=O)c([N+](=O)[O-])c(-n2ccnc2)c2ccccc21 | 12.6 µM (active)
Cc1ccc(S(=O)(=O)Nc2cccc3ncccc23)s1 | 5.01 µM (active)
COc1cc(NC(=O)C2CCN(S(=O)(=O)c3ccc(N4CCCC4=O)cc3)CC2)cc(OC)c1 | 14.1 µM (active)
O=C(NC1CCC1)C1CCC(=O)N(Cc2ccccc2F)C1 (stereo not given) | inactive
CC(C)[C@H](NC(=O)N1CCn2c1nc1ccccc12)C(=O)N[C@H](C(=O)O)c1ccccc1 | inactive
CCOc1ccc2c(c1)C(c1ccccc1)=NNC(c1ccccc1)=N2 | 12.6 µM (active)
Cc1c(C)n2c(SCC(=O)Nc3ccc4c(c3)OCCO4)nnc2[nH]c1=O | 4.47 µM (active)
C[C@@H]1c2cccc(O)c2C(O)=C2C(=O)[C@@]3(O)C(O)=C(C(N)=O)C(=O)[C@@H](N(C)C)[C@@H]3[C@@H](O)[C@@H]21 | 4.47 µM (active)
CCCC(=O)N1CCN(c2ccc(NC(=O)c3ccc([N+](=O)[O-])o3)cc2)CC1 | 7.08 µM (active)
O=C(Nc1ccc(F)cc1F)c1ccc2c(c1)[nH]c(=O)n2Cc1ccc(F)cc1 | 12.6 µM (active)
Cc1ccsc1/C=N/NC(=O)c1nnn(-c2nonc2N)c1-c1ccc2c(c1)OCO2 | 1.26 µM (active)
O=C(CCl)Nc1ccc(S(=O)(=O)Nc2nccs2)cc1 | 2.24 µM (active)
CC(C)C[C@@H](NC(=O)[C@H](Cc1ccccc1)NC(=O)c1cnccn1)B(O)O | 0.178 µM (active)
O=C(O)CCCCCNc1nc(-c2ccccc2)nc2ccccc12 | 12.6 µM (active)
O=C/C=C/c1c(-c2ccccc2)cc2oc3ccccc3cc1-2 | inactive
CCc1ccc(-c2nc3ccc(Br)cc3c(C(=O)O)c2C)s1 | inactive
CN1C(=O)Cc2cc(S(=O)(=O)N3CCN(c4cccc(C(F)(F)F)c4)CC3)ccc21 | 11.2 µM (active)
Cn1cc([N+](=O)[O-])c(C(=O)Nc2nccs2)n1 | inactive
Cc1oc2c(c1C(=O)N1CCOCC1)C(=O)c1ccccc1C2=O | 2 µM (active)
